# Experimental data published in PubChem BioAssay (NCATS).
# Results filed as inconclusive are left out. Entries that show only a call come without a potency. Calls of active or inactive are those of the source. Calls come from the whole dose curve; tested in HEK293 reporter line.
# Test: qHTS for Inhibitors of the Functional Ribonucleoprotein Complex (vRNP) of Lassa (LASV) Arenavirus: LASV Primary Screen - GLuc reporter signal (AID 1347082); note: nearly all actives have a fitted effect of over 60% in size
# Conditions: LASV minigenome vRNP, Gaussia luciferase reporter; series mostly up to 57.5 µM
Compound,Potency,"activity change, negative = inhibition"
Cc1c(O)ccoc1=O,inactive,
O=C(O)C1=CO[C@@H](O[C@@H]2O[C@H](CO)[C@H](O)[C@H](O)[C@H]2O)[C@@H]2C(CO)=CC[C@H]12,inactive,
CC(C)C1C(=O)O[C@@H]2CCN3CC=C(COC(=O)[C@](C)(O)[C@]1(C)O)[C@H]23 (some centres not stated),inactive,
c1coc(Cn2cccc2)c1,inactive,
COc1ccc2cc1Oc1ccc(cc1)CC1c3cc(c(OC)cc3CCN1C)Oc1c(OC)c(OC)c(OC)c3c1C(C2)N(C)CC3 (configuration not stated),inactive,
CCCCCCCCC(=O)OCC,inactive,
C[C@@H]1C[C@@H]2OC(=O)[C@]3(C)[C@H]2[C@@H](OC3(C)O)[C@]2(C)C(=O)C=C[C@H]12 (some centres not stated),inactive,
O=c1ccc2ccc(O[C@@H]3O[C@H](CO[C@@H]4OC[C@](O)(CO)[C@H]4O)[C@@H](O)[C@H](O)[C@H]3O)cc2o1,inactive,
CC(C)C1=CC2=CC[C@@H]3[C@](C)(CCC[C@@]3(C)C(=O)O)[C@H]2CC1,inactive,
O=c1ccn([C@H]2C[C@H](O)[C@@H](CO)O2)c(=O)[nH]1,inactive,
CCNc1nc(N)nc(Cl)n1,inactive,
CC(C)c1noc(N2CCC(COc3ccc(-c4ccc(S(C)(=O)=O)cc4)nc3)CC2)n1,inactive,
CCCCCCOC(=O)CCC,inactive,
CCC(=O)OCC(=O)[C@@]1(OC(=O)CC)[C@@H](C)C[C@@H]2[C@H]3CCC4=CC(=O)C=C[C@]4(C)[C@@]3(F)[C@@H](O)C[C@@]21C,inactive,
Cc1csc(NC(=O)c2sc3nc4c(c(C(F)(F)F)c3c2N)CCC4)n1,inactive,
CCCCCC(=O)OCC,inactive,
Cn1c(N2CCCCS2(=O)=O)nc(C(=O)NCc2ccc(F)cc2)c(O)c1=O,inactive,
O=c1c(O)c(-c2ccccc2O)oc2cc(O)cc(O)c12,inactive,
C[C@@H](O)CCC[C@H](O)/C=C/[C@H]1[C@H](O)CC(=O)[C@@H]1C/C=C\CCCC(=O)O,,-72.5% [at 5.82 µM] (inactive)
CCCCCC/C=C/C=O,inactive,
c1cnc2c(-c3nccc4c3[nH]c3ccccc34)cccc2c1,inactive,
Cc1cc(CS(=O)(=O)c2ccccc2)cc(OCc2ccc(CN3CCC[C@H]3CO)cc2)c1,inactive,
CC1=CC2OC3CC4OC(=O)C=CC=CC(=O)OCCC(C)C(O)C(=O)OCC2(CC1O)C4(C)C31CO1 (configuration not stated),inactive,
C[C@@H]1CCCCCCCCCCC1=O,inactive,
COc1ccc2[nH]cc(CCO)c2c1,inactive,
COc1ccc2c3c([nH]c2c1)C(C)NCC3 (configuration not stated),inactive,
CCc1nccc2c1[nH]c1ccccc12,inactive,

# Test: qHTS for Inhibitors of the Functional Ribonucleoprotein Complex (vRNP) of Lassa (LASV) Arenavirus: Viability assay - alamar blue signal for LASV Primary Screen (AID 1347083); note: nearly all actives have a fitted effect of over 80% in size; note: potency is the fitted concentration of half-maximal effect
# Conditions: cell viability, alamar blue fluorescence (LASV minigenome counter-screen); series mostly up to 57.5 µM
Compound,Potency,"activity change, negative = reduced viability"
COc1ccc(-c2coc3cc(O[C@@H]4O[C@H](CO)[C@@H](O)[C@H](O)[C@H]4O)c(OC)cc3c2=O)cc1,inactive,
N[C@H](CSSC[C@@H](N)C(=O)O)C(=O)O,inactive,
CC1(C)Oc2cc3oc(=O)ccc3cc2C[C@@H]1O,inactive,
C=C[C@@H]1CN2CC[C@@H]1C[C@H]2[C@H](O)c1ccnc2ccc(OC)cc12,inactive,
COC1[C@@H](O[C@@H]2O[C@H](C)[C@@H](O[C@H]3C[C@@](C)(O)[C@H](OC(=O)CC(C)C)[C@H](C)O3)[C@H](N(C)C)[C@H]2O)[C@@H](CC=O)C[C@@H](C)[C@@H](O)/C=C/C=C/C[C@@H](C)OC(=O)C[C@H]1OC(C)=O (some centres not stated),inactive,
CCCCCCCCCCCC,inactive,
CC1=C(/C=C/C(C)=C/C=C/C(C)=C/C=C/C=C(C)/C=C/C=C(\C)C=O)C(C)(C)CCC1,inactive,
CCCCCCCCCCCCCCCCCCCCCCCCCCCCCC,inactive,
CC(=O)OCC(=O)[C@@]1(O)CC[C@H]2[C@@H]3CCC4=CC(=O)C=C[C@]4(C)[C@@H]3[C@@H](O)C[C@@]21C,inactive,
COc1cc(CCc2cc(NC(=O)c3ccc(N4C[C@@H](C)N[C@@H](C)C4)cc3)n[nH]2)cc(OC)c1,34.3 µM (active),
CC(C)=CCc1c(O)cc(O)c2c1OC(c1ccc(O)cc1)CC2=O (configuration not stated),inactive,
C[N+](C)(C)CCOP(=O)([O-])OC[C@H](O)CO,inactive,
CC(C)(O)CC[C@H](OC(=O)c1ccccc1)[C@](C)(O)[C@H]1CC[C@@]2(O)C3=CC(=O)[C@@H]4C[C@@H](O)[C@H](O)C[C@]4(C)C3CC[C@]12C (some centres not stated),inactive,
Cc1c(O)ccoc1=O,inactive,
O=C(O)C1=CO[C@@H](O[C@@H]2O[C@H](CO)[C@H](O)[C@H](O)[C@H]2O)[C@@H]2C(CO)=CC[C@H]12,inactive,
CC(C)C1C(=O)O[C@@H]2CCN3CC=C(COC(=O)[C@](C)(O)[C@]1(C)O)[C@H]23 (some centres not stated),inactive,
c1coc(Cn2cccc2)c1,inactive,
COc1ccc2cc1Oc1ccc(cc1)CC1c3cc(c(OC)cc3CCN1C)Oc1c(OC)c(OC)c(OC)c3c1C(C2)N(C)CC3 (configuration not stated),inactive,
CCCCCCCCC(=O)OCC,inactive,
C[C@@H]1C[C@@H]2OC(=O)[C@]3(C)[C@H]2[C@@H](OC3(C)O)[C@]2(C)C(=O)C=C[C@H]12 (some centres not stated),inactive,

Compound,Potency,"activity change, negative = reduced viability"
O=c1ccc2ccc(O[C@@H]3O[C@H](CO[C@@H]4OC[C@](O)(CO)[C@H]4O)[C@@H](O)[C@H](O)[C@H]3O)cc2o1,inactive,
CC(C)C1=CC2=CC[C@@H]3[C@](C)(CCC[C@@]3(C)C(=O)O)[C@H]2CC1,inactive,
O=c1ccn([C@H]2C[C@H](O)[C@@H](CO)O2)c(=O)[nH]1,inactive,
CCNc1nc(N)nc(Cl)n1,inactive,
CC(C)c1noc(N2CCC(COc3ccc(-c4ccc(S(C)(=O)=O)cc4)nc3)CC2)n1,inactive,
CCCCCCOC(=O)CCC,inactive,
CCC(=O)OCC(=O)[C@@]1(OC(=O)CC)[C@@H](C)C[C@@H]2[C@H]3CCC4=CC(=O)C=C[C@]4(C)[C@@]3(F)[C@@H](O)C[C@@]21C,inactive,
Cc1csc(NC(=O)c2sc3nc4c(c(C(F)(F)F)c3c2N)CCC4)n1,inactive,
CCCCCC(=O)OCC,inactive,
Cn1c(N2CCCCS2(=O)=O)nc(C(=O)NCc2ccc(F)cc2)c(O)c1=O,inactive,
O=c1c(O)c(-c2ccccc2O)oc2cc(O)cc(O)c12,inactive,
C[C@@H](O)CCC[C@H](O)/C=C/[C@H]1[C@H](O)CC(=O)[C@@H]1C/C=C\CCCC(=O)O,,-134% [at 5.82 µM] (inactive)
CCCCCC/C=C/C=O,inactive,
c1cnc2c(-c3nccc4c3[nH]c3ccccc34)cccc2c1,inactive,
Cc1cc(CS(=O)(=O)c2ccccc2)cc(OCc2ccc(CN3CCC[C@H]3CO)cc2)c1,inactive,
CC1=CC2OC3CC4OC(=O)C=CC=CC(=O)OCCC(C)C(O)C(=O)OCC2(CC1O)C4(C)C31CO1 (configuration not stated),inactive,
C[C@@H]1CCCCCCCCCCC1=O,inactive,
COc1ccc2[nH]cc(CCO)c2c1,inactive,
COc1ccc2c3c([nH]c2c1)C(C)NCC3 (configuration not stated),inactive,
CCc1nccc2c1[nH]c1ccccc12,inactive,
